Results from PubChem BioAssay AID1619 (SRMLSC, 2009).
Out of some 220,000 compounds screened, about 830 (0.38%) were called active.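 How the source made its calls: active means compound inhibiting the enzyme by more than half at any dose during confirmatory dose-response retesting; inconclusive means strong single-dose inhibitors picked by rank but not retested; inactive means the rest.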 These entries were drawn from the full list. Entries with a potency or affinity are not part of this list.

Each compound was assayed against Leucine aminopeptidase (Plasmodium falciparum (isolate 3D7)) (UniProt Q8IL11) (assay: P. falciparum M17LAP inhibitors, primary screen, biochemical, fluorogenic H-Leu-NHMec substrate, 1536-well (AID 1619;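 further: plate controls were full reaction with DMSO carrier for no effect and no enzyme background for full effect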)). Details: recombinant M17LAP, H-Leu-NHMec fluorogenic kinetic assay; at 30 µM; stronger effect = higher value.
Leucine aminopeptidase (Plasmodium falciparum (isolate 3D7)), sequence (Q8IL11 whole entry, looked up): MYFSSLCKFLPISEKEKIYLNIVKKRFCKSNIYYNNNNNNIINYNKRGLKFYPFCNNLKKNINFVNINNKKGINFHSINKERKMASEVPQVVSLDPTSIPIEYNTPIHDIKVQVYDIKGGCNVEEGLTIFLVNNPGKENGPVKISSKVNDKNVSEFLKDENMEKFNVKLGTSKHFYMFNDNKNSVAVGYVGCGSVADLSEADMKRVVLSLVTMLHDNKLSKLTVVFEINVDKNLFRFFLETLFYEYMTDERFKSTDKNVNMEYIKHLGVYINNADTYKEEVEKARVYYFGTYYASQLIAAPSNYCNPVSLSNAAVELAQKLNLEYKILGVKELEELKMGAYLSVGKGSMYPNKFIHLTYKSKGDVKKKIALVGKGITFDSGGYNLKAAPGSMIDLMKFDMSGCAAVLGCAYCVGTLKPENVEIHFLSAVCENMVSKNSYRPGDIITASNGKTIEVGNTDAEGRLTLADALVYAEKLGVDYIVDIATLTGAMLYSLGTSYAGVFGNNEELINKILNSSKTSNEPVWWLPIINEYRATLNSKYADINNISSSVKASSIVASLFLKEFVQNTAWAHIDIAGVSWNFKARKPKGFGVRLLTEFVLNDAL

inhibition, inactive:
Cc1cc(C(=O)NCc2cccs2)n(-c2ccccc2)n1 -1.13%
COc1ccccc1NC(=S)NC(=O)c1c(-c2ccccc2Cl)noc1C -2.71%
CC(C)NC(=O)/C(C#N)=C\c1ccc(N(C)C)o1 38%
CC(C)NC(=O)/C(C#N)=C/c1ccc(N(C)C)o1 48.4%
Cc1nn(CC(=O)N2CC(=O)Nc3ccccc32)c(C)c1[N+](=O)[O-] 1.29%
CCOC(=O)c1sc(NC(=S)NC(=O)C2CCCC2)cc1C -3.81%
O=C(O)C1CCCN(S(=O)(=O)c2ccc(Br)s2)C1 (centres undefined) -0.9%
Cc1ccc(-c2nn(Cc3ccccc3)cc2/C=C/C(=O)O)cc1 38.8%
O=C(O)/C=C/c1cn(Cc2ccccc2)nc1-c1ccccc1 22.2%
O=C(O)/C=C/C(=O)Nc1ccc(Oc2ccccc2)cc1 -0.33%
O=C(O)/C=C\C(=O)Nc1ccc(Oc2ccccc2)cc1 15%
CCS(=O)(=O)N1CCC(C(=O)NCc2ccc(OC)cc2)CC1 5.05%
CCC(C)[C@H](Nc1nc(-c2ccccc2)nc2c1oc1ccccc12)C(=O)O (some centres undefined) 51.5%
O=C(O)CSc1nc(-c2ccccc2)nc2c1oc1ccccc12 28.6%
Cc1nc(SCC(=O)O)c2oc3ccccc3c2n1 1.07%
CCOC(=O)C1CCN(c2nc(-c3ccccc3)nc3c2oc2ccccc23)CC1 41.7%
CCc1nc(N[C@H](C(=O)O)C(C)C)c2oc3ccccc3c2n1 3.02%
NC(=O)C1CCN(c2nc(-c3ccccc3)nc3c2oc2ccccc23)CC1 -0.35%
COc1ccc(N=C2NC(=O)/C(=C/C=C/c3ccccc3)S2)cc1 3.51%
CCc1ccc(C2CC(c3ccc(Cl)cc3)n3nc(N)nc3N2)cc1 (centres undefined) -1.74%
CCC(CC)Nc1ccc(C(CC(N)=O)NC(=O)Cc2ccc(Br)cc2)cc1[N+](=O)[O-] (centres undefined) -4.54%
CN(C)c1ccnc2sc(C(=O)NCc3ccccc3)c(N)c12 -4.21%
Cc1ccc(NC(=O)CCC(=O)OCC(=O)c2ccc(Oc3ccc([N+](=O)[O-])cc3)cc2)c(C)c1 13.8%
COc1ccc(NC(=O)CSc2nnc(NC(=O)c3ccco3)s2)cc1 22.5%
O=C(CSc1nnc(NC(=O)c2ccco2)s1)Nc1ccc(F)cc1 -1.02%
CC(C)c1nnc(NC(=O)CSc2nnc(NC(=O)c3c(F)cccc3F)s2)s1 2.85%
Cc1cccc(C)c1NC(=O)CSc1nnc(NC(=O)c2ccccc2C(=O)O)s1 19.1%
C=CCn1cnc2sc(C(=O)Nc3ccccc3OC)c(C)c2c1=O 7.04%
Clc1ccc(-c2cc(COc3ccc4ccccc4c3)no2)cc1 -2.54%
COc1ccc(C(=O)CSc2nc(N)nc(SC)c2C#N)cc1 -5.8%
CCN1C(=O)/C(=C\c2ccc(-c3ccc([N+](=O)[O-])cc3OC)o2)SC1=Nc1cccc(C(=O)O)c1 28.7%
CN1C(=O)/C(=C/c2ccco2)SC1=Nc1ccc(N2CCOCC2)cc1 -4.86%
CCOC(=O)c1sc(-c2ccccn2)nc1C 10.5%
C/C(O)=C(\C#N)c1nc2ccccc2[nH]1 1.5%
CCN(CC)S(=O)(=O)c1ccc(Cl)c(NC(=O)CCCCl)c1 8.77%
NC(=O)C1CCN(C(=O)c2ccc(CS(=O)(=O)c3c(Cl)cccc3Cl)o2)CC1 1.58%
CCCCn1c(N)c(Br)c(=O)[nH]c1=O 10%
COc1cc(/C=N/NC(=O)CC2C(=O)NN=C2C)ccc1O (centres undefined) 10.4%
COc1cc(OC)c(OC)cc1/C=N/NC(=O)CC1C(=O)NN=C1C (centres undefined) 53.3%
CCOc1cccc(/C=N/NC(=O)CC2C(=O)NN=C2C)c1O (centres undefined) 3.72%
COc1ccc(OC)c(/C=N/NC(=O)CC2C(=O)NN=C2C)c1 (centres undefined) -164%
CCCn1c(C2CC(=O)N(c3ccc(C)cc3)C2)nc2ccccc21 (centres undefined) 4.53%
O=C(Nc1cccc(F)c1)/C(=C\c1cccnc1)NC(=O)c1cccs1 7.11%
CC1=C(C#N)C(=O)NC(=O)/C1=C\c1ccc(-c2cc(C)c(C)cc2[N+](=O)[O-])o1 24.2%
CC1=C(C#N)C(=O)NC(=O)/C1=C/c1ccc(-c2ccc(S(N)(=O)=O)cc2)o1 35.6%
CC(=O)c1c(O)cc(=O)n(-c2ccccc2)c1-c1ccc(Cl)cc1 -10.1%
CC(=O)c1c(O)cc(=O)n(-c2ccccc2)c1-c1ccc(C)cc1 0.53%
Cc1cccc(Nc2nnc(SCC(=O)c3ccc(Br)s3)s2)c1C 23%
CN(C(=O)CSc1nnc(-c2ccc(Cl)cc2)n1CC1CCCO1)C1CCS(=O)(=O)C1 (centres undefined) -0.82%
Cc1cc(C)n2nc(SCc3ccccc3)nc2n1 -5.69%
COc1ccc(CNc2nc3nc(C)cc(C)n3n2)cc1OC 4.62%
CSc1nc2nc(C)cc(-c3ccccc3)n2n1 -6.85%
Nc1nc2nc(-c3ccc(OCc4ccccc4)cc3)cc(C(F)(F)F)n2n1 -1.91%
COc1cc(C)nc2nc(SCc3ccccc3)nn12 -4.54%
Cc1nc2nc(COc3ccccc3)nn2c(C)c1Cl -4.07%
COc1ccc(CNc2ncccn2)cc1OC -2.62%
CSc1nc2nc(-c3ccccc3)cc(C(F)(F)F)n2n1 -8.74%
COC(=O)c1c(NC(=O)Cn2cnc([N+](=O)[O-])n2)sc2c1CCC(C)C2 (centres undefined) 1.07%
O=C(NC1CCN(Cc2ccccc2)CC1)C1CCN(c2nnc(-n3cccc3)s2)CC1 -1.52%
Nc1cc(C(F)(F)F)ccc1Nc1ccccc1 -4.7%
CCCCOC(=O)Nc1ccccc1C(=O)N1CCCC1 10.4%
CCOC(=O)C(C(=O)NCC1CCCO1)C1CCCCC1 (centres undefined) 5.23%
CCOC(=O)C1(O)CSc2nc3sc(C(=O)O)c(C)c3c(=O)n21 (centres undefined) -2.76%
COc1ccc(-c2noc(CN(C)Cc3ccc(C)o3)n2)cc1 1.39%
COc1cc([N+](=O)[O-])ccc1NC(=O)CN1CCN(C(=O)c2ccco2)CC1 17.7%
COc1cc2c(C(=O)N3CCN(c4cccc(Cl)c4)CC3)cn(CC(C)C)c(=O)c2cc1OC -4.76%
CC1(C)Cc2c(c(N3CCOCC3)nc3sc4c(N5CCOCC5)nnnc4c23)CS1 -1.05%
CCc1ccc(NC2=NCC(=O)N2c2ccc3c(c2)OCCO3)cc1 -5.16%
CCOC(=O)C1(CC2CC2)CCN(Cc2cn[nH]c2-c2cccc(F)c2)CC1 -3.31%
Cc1ccc(NC(=O)c2ccccc2OCC(=O)c2ccccc2)cc1 3.34%
CC(/C=N/NC(=O)Cc1cccs1)=C\c1ccccc1 -13.2%
O=C(Cc1cc(=O)[nH][nH]1)N/N=C/C(Cl)=C/c1ccccc1 52.8%
O=C(Cc1ccc(Cl)cc1)N/N=C/c1c(Cl)cccc1Cl -10.8%
O=C(Cc1cccs1)N/N=C/C(Cl)=C/c1ccccc1 -2.46%
CC(/C=N/NC(=O)Cc1cccn1C)=C\c1ccccc1 32.7%
O=C(Cc1cc(=O)[nH][nH]1)N/N=C/c1c(Cl)cccc1Cl 47.6%
O=C(CCCN1C(=O)c2cccc3cccc(c23)C1=O)NCCN1CCOCC1 4.16%
O=C(CCc1nnc(CCCCc2ccccc2)o1)NCc1cccc(F)c1 -1.09%
CCC(C)Oc1cc(-c2ccnc(Nc3cccc(Cl)c3)n2)ccn1 (centres undefined) 0.9%
CC(=O)Nc1ccc(S(=O)(=O)NCc2csc(-c3cccnc3)n2)cc1 5.75%
CC(=O)NS(=O)(=O)c1ccc(NC(=O)c2cc(-c3cccs3)nc3ccccc23)cc1 16.1%
Cc1ccc(-c2cc(C(=O)Nc3ccc(S(=O)(=O)Nc4ncccn4)cc3)c3ccccc3n2)cc1 39.1%
Cc1ccc(-c2cc(C(=O)Nc3ccc(S(=O)(=O)Nc4nc(C)cc(C)n4)cc3)c3ccccc3n2)cc1 -0.85%
CC(=O)NS(=O)(=O)c1ccc(NC(=O)c2cc(-c3ccc(C)c(C)c3)nc3ccccc23)cc1 -0.01%
COc1ccc2c(c1)nc(SCC(=O)c1ccc(Br)s1)n2C 43.5%
CCOC(=O)CCP(=O)(O)C(O)c1ccccc1 (centres undefined) 11.7%
COc1ccc(C(O)P(=O)(O)CCc2ccccc2)cc1 (centres undefined) 21.7%
O=C1OC(c2ccccc2)=C/C1=C\N1CCOCC1 8.13%
CC(C)[C@H](NC(=O)c1ccccc1)C(=O)OCC(=O)N1CCc2ccccc2C1 10.5%
COc1ccc(NC(=O)c2ccc(-n3cccn3)c([N+](=O)[O-])c2)cc1 1.4%
O=C(CCCOc1ccc(Cl)cc1Cl)n1nnc2ccccc21 69.2%
O=C(CCCOc1ccccc1)n1nnc2ccccc21 -0.57%
CN1CCN(C(=O)/C=C/c2ccc3c(c2)OCO3)CC1 6.85%
COc1ccc(-n2c(=O)c3c4c(sc3n(CC(=O)NC3CCCC3)c2=O)CCCC4)c(OC)c1 0%
